From PubChem
JMJD2A Tudor inh: JMJD2A Tudor domain (human) inhibition; O75164; AlphaScreen JMJD2A-Tudor / H3K4me3 peptide binding; Potency, µM (highest dose often 114 µM), for the others: top-dose activity change, negative = inhibition, actives largely listed as inhibitors; 390,000 tested, 4.4% active; note: potency is the fitted concentration of half-maximal effect; % is set by controls: 0 for no effect and ±100 for the full control effect; nearly all actives have a fitted effect of over 50% in size
PI5P4Ka inh: blocks human PI5P4K alpha kinase activity | 330,000 tested, 1.2% active | max response, % | PI5P4Kalpha enzyme, ADP-Glo luminescence, 60 min; active compounds read low | P48426; active = max response of -50% or lower; inconclusive = between -30% and -50%; inactive = -30% or higher; note: value at the top dose of about 77 µM; % is set by controls: 0 for no effect and ±100 for the full control effect
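qHTS, 1536-well: enzyme/substrate mix, compound by pin tool, 5 microM ATP final; RT 60 min; ADP-Glo reagents 1 (45 min) then 2 (30 min); luminescence.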
L3MBTL1 block: L3MBTL1 (human) inhibition | 230,000 tested, 0.66% active | Potency, µM (top dose mostly 57.1 µM), for the others: at the top dose activity, negative = inhibition, actives largely listed as inhibitors | AlphaScreen L3MBTL1–H3K9me1 peptide binding | Q9Y468; note: potency is the fitted concentration of half-maximal effect; % is set by controls: 0 for no effect and ±100 for the full control effect; nearly all actives have a fitted effect of over 60% in size
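AlphaScreen proximity signal between nickel-chelate acceptor and streptavidin donor beads (final 10 ug/mL) reports binding of 50 nM L3MBTL1 to 75 nM biotin-H3 K9me1 peptide; complex incubated with compounds 30 min at room temperature; cefsulodin titration as control.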
BAZ2B inh: BAZ2B (human) inhibition. Q9UIF8. AlphaScreen BAZ2B-H3K14Ac peptide displacement. Potency, µM (series often up to 114 µM), for inactives: at the top dose activity change, negative = inhibition, hits mostly inhibitors. 360,000 tested, 4.4% active. AID 504333; note: potency is the fitted concentration of half-maximal effect; % is set by controls: 0 for no effect and ±100 for the full control effect; nearly all actives have a fitted effect of over 60% in size
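Inhibition is scored as reduced AlphaScreen emission. The BAZ2B/b-H3(5-23)K14Ac complex (50 nM each) in PBS pH 7.4, 0.01% Tween-20 meets compound (up to 110 uM) for 30 min at RT before bead addition.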
KDM4E inh: inhibitors of human JMJD2E histone demethylase; B2RXH2; JMJD2E catalytic domain, FDH-coupled NADH fluorescence (FDH is formaldehyde dehydrogenase); Potency, µM (series often up to 57.1 µM), inactives show top-dose activity change, negative = inhibition, actives largely listed as inhibitors; 230,000 tested, 1.6% active; AID 2147; active = well fitted inhibition curve with a large enough effect, not every such curve was filed as active; inconclusive = small, poorly fitted or top-dose-only effect, or another doubt; inactive = no such curve, though single readings can be large or run the other way;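 note: potency is the fitted concentration of half-maximal effect; 0% = wells with enzyme and -100% = buffer wells without enzyme; nearly all actives have a fitted effect of over 50% in size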
Target sequence (B2RXH2 1-337 limits assumed): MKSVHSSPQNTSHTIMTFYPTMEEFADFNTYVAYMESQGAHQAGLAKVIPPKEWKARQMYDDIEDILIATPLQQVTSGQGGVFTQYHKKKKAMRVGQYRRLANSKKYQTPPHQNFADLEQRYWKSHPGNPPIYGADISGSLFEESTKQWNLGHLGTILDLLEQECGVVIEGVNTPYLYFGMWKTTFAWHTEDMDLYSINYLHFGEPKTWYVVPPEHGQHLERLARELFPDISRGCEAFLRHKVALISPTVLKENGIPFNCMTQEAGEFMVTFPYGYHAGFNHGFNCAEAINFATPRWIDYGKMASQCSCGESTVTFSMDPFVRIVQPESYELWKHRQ
HP1b chromo inh: blocks HP1-beta chromodomain binding to methylated histone tails. P83916. Potency, µM (top dose mostly 114 µM), for the others: top-dose activity change, negative = inhibition, hits mostly inhibitors. 390,000 tested, 0.56% active. AlphaScreen HP1-beta / biotin-H3K9me3 peptide binding; note: potency is the fitted concentration of half-maximal effect; nearly all actives have a fitted effect of over 70% in size
Target sequence (P83916 whole entry, looked up): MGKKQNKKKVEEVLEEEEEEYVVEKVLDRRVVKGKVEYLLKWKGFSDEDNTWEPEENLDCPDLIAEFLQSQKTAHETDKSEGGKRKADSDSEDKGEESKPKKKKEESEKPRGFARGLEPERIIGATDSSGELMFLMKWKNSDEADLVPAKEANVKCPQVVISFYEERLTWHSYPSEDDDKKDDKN
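HP1-beta protein (50 nM final) preincubated 30 min at room temperature with biotinylated H3(1-18)K9me3 peptide (50 nM) in PBS pH 7.4, 0.01% Tween-20, then compound added for 30 min. AlphaScreen streptavidin donor/nickel chelate acceptor beads (10 ug/mL final), 30 min dark, luminescence read.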
* marks the source's active call; other numbers are inactive results; u = inconclusive; x = no result shown; ! = a repeat was not active; [ ] = another dose, or the depositor's remark. An excerpt weighted towards active compounds, which were near 5.7% of everything screened. Unless noted, calls come from the whole dose curve; as a rule, active = well fitted inhibition curve with a large enough effect; inconclusive = small, poorly fitted or top-dose-only effect; inactive = no such curve, though single readings can be large or run the other way.

SMILES	JMJD2A Tudor inh	PI5P4Ka inh	L3MBTL1 block	BAZ2B inh	KDM4E inh	HP1b chromo inh
COc1ccccc1N1CCN(CCCNC(=O)c2nnc(Cc3ccc(F)cc3Cl)o2)CC1	-25.7%	x	x	-9.2%	x	1.1%
Cc1ccc(C(=O)Nc2ccccc2C(=O)O)cc1NC(=O)COc1c(C)cccc1C	-7.5%	-23.9	1.9%	79.4µM*	9.7%	31.5%
C/C(CC(=O)Nc1ccc(Cl)cc1)=N\NC(=O)C(=O)N1CCCCC1	-16.5%	-1.6	3.5%	-1.9%	22.9%	22.9%
Cn1c(=O)c2c(SCC(=O)NCc3ccco3)nc(-c3ccccc3Cl)nc2n(C)c1=O	-22.1%	u	x	-14.1%	x	3.2%
C=CCn1c(SCC(=O)NCCCC)nc2scc(-c3ccco3)c2c1=O	56.2µM*	-57.5*	-26.8%	u	-14.1%	u
Nc1ccc2nc(-c3cccc(-c4nc5ccc(N)cc5[nH]4)n3)[nH]c2c1	44.7µM*	u	x	25.1µM*	x	u
Nc1ccc(S(=O)(=O)Nc2nccs2)cc1N=Nc1ccccc1[N+](=O)[O-]	39.8µM*	-102.8*	x	x	x	39.8µM*
CCCCN(CCCC)C(=O)C1(P(=O)(c2ccccc2)c2ccccc2)CCC1	4.5%	-2.7	3.5%	-2.6%	-0.9%	28.7%
c1ccc(Nc2cccc(Nc3ccccc3)n2)cc1	56.2µM*	-3.4	x	44.7µM*	u	u
COc1ccc(C2c3[nH]c4ccccc4c3CCN2Cc2cccn2-c2ncccn2)cc1C (centres undefined)	u	0.3	-7.1%	35.5µM*	-0.6%	u
CCCNc1ncccc1C(N)=O	-1.9%	-0.2	6.9%	6.9%	u	10.8%
Cc1ccc2c(c1)c1c(c(=O)n(Cc3ccccc3)c(=O)n1Cc1cccc(C(F)(F)F)c1)n2C	1.7%	x	x	0.3%	x	23.1%
CCOC(=O)c1ccc(N2C(=O)c3n[nH]c(-c4ccco4)c3C2c2ccc([N+](=O)[O-])cc2)cc1 (centres undefined)	u	-22.6	-30.9%	39.8µM*	-10.8%	-25.4%
COc1nc(Oc2ccc(=O)n(-c3ccccc3)n2)nc(N(C)C)n1	-6.6%	x	x	4.4%	x	49.6%
CSc1ccc(S(=O)(=O)Nc2ccc(S(=O)(=O)Nc3ccc(C)cc3)cc2)cc1	u	x	x	-31.0%	-7.8%	-0.3%
COc1ccc(S(=O)(=O)NCC(c2ccco2)N2CCN(c3ccccc3)CC2)cc1OC (centres undefined)	u	x	x	u	x	-6.1%
O=C(Nc1ccc(Br)cn1)c1cccc(C(=O)Nc2ccc(Br)cn2)c1	89.1µM*	-3.5	x	-1.1%	x	62.7%
O=C(Nc1ccc(F)cc1)[C@H](Cc1ccccc1)N1Cc2ccccc2C1=O	-18.9%	x	x	-13.5%	x	18.7%
COc1ccc(O)c(-c2cc(-c3cccs3)[nH]n2)c1	15.8%[11.4 µM]	4.7	-19.2%	70.8µM*	-6.5%	-15.9%
c1ccc(Nc2ncnc3ccc(-c4cccnc4)cc23)cc1	x	x	x	x	-14.4%	x
CC1CCN(CCCCOc2ccccc2Br)CC1	15.8µM*	2.7	-5.8%	u	3.4%	-17.5%
Cc1ccc(C(=O)Nc2ccc(Br)cc2)cc1S(=O)(=O)NCc1ccccc1	-23.5%	x	x	-3.4%	x	15.6%
CCN(CC)CCN(C(=O)c1ccc2ncsc2c1)c1nc2cc3c(cc2s1)OCO3	50.1µM*	u	x	39.8µM*	x	-24.6%
CC(C)N(Cc1nc(-c2ccc(Cl)cc2)no1)C(=O)c1ccco1	0.3%	x	x	-18.2%[57.1 µM]	x	29.9%
CN(C)CCCn1c(SCc2c(Cl)cccc2Cl)nnc1-c1ccncc1	20µM*	2.3	0.4%	70.8µM*	x	u
SMILES	JMJD2A Tudor inh	PI5P4Ka inh	L3MBTL1 block	BAZ2B inh	KDM4E inh	HP1b chromo inh
O=C(Cc1coc2cc3c(cc12)CCC3)OCc1cc(=O)n2c(n1)sc1ccccc12	u	u	x	50.1µM*	u	u
CN(Cc1nc2ccccc2n1C)S(=O)(=O)c1ccc(F)cc1	-12.3%	3.2	2.9%	-3.3%	2.0%	48.1%
COc1ccc([N+](=O)[O-])cc1NC(=O)CSc1ccc2ccccc2c1	-17.2%	4.3	-5.4%	-30.0%	4.7%	-5.1%
CC(C)CN1C=C2C(=O)C(C)(OC(=O)C3CCCC3)C(=O)C=C2C=C1c1ccsc1 (centres undefined)	u	-27.0	x	u	31.6µM*!	-6.0%
Cc1cc(C)c(C)c(S(=O)(=O)N2CCN(S(=O)(=O)c3ccc4c(c3)OCCO4)CC2)c1C	-31.5%	x	x	x	x	x
CC(C)c1ccccc1-n1c(-c2cccnc2)n[nH]c1=S	10µM*	-11.8	0.0%	-20.1%	-14.1%	30.7%
CCS(=O)(=O)c1ccc(C(=O)NC2CC2)c(Cl)c1Cl	-7.9%	0.8	7.4%	-3.5%	10.3%	48.8%
NN1C(=O)/C(=C2/Sc3ccccc3N2CCCS(=O)(=O)O)SC1=S	u	u	-29.7%	79.4µM*	x	-23.2%
CC(=O)Nc1cccc(-c2nnc(SCC(=O)c3cc([N+](=O)[O-])ccc3Br)o2)c1	-20.5%	x	x	-33.2%	x	19.6%
CCOCCCNC(=O)C(c1ccccc1)N1Cc2ccccc2C1=O (centres undefined)	-6.6%	x	x	3.5%	x	34.6%
O=C(c1cc(-c2ccc(Cl)cc2)on1)N1CCCCCC1	25.1µM*	3.2	x	2.0%	x	5.2%
CC(=O)N1CCc2[nH]c3ccc(C)cc3c2C1	-30.0%	0.1	-4.3%	56.2µM*	x	0.9%
CN(C(=O)COC(=O)CSc1ccc([N+](=O)[O-])cc1)c1ccccc1	79.4µM*	-16.4	-1.4%	-0.6%	x	u
O=c1c2cc(Cl)ccc2nc(-c2ccccc2)n1O	u	-4.7	22.5%	79.4µM*	u	-1.0%
CC(C)(C)OC(=O)Cc1nnc(C(C(=O)OCc2ccccc2)c2ccccc2)o1 (centres undefined)	9.6%	x	x	x	x	x
CCCCc1nc2c(c3c1C[C@H](C)OC3)CN(S(=O)(=O)c1ccccc1C(=O)OC)CC2	x	x	x	x	3.3%[11.4 µM]	x
Cc1cc(C)cc(OC(C)C(=O)Nc2ccc(S(=O)(=O)Nc3cc(C)nc(C)n3)cc2)c1 (centres undefined)	-20.7%	-0.4	x	-20.0%	x	9.4%
COc1ccc(CNCc2cc(OC)ccc2OC)cc1	28.2µM*	0.4	10.8%	56.2µM*	x	-19.9%
COc1ccc(C/C(O)=C(\C#N)c2nc3ccccc3[nH]2)cc1OC	-9.5%	-2.4	1.0%	0.9%	-13.0%	19.6%
COc1ccc(CNc2cccnc2)c(OC)c1OC	-6.2%	-5.7	x	x	x	44.0%
O=S(=O)(c1ccccc1)N1N=C(c2ccccc2)CC1c1ccccc1 (centres undefined)	-10.7%	-10.6	-1.0%	4.8%	2.8%	19.2%
Cn1c(=O)c2c(nc(SCC(=O)Nc3ccc(F)cc3F)n2Cc2ccccc2)n(C)c1=O	-8.2%	x	x	-21.9%	x	25.4%
CCc1ccc(/C=C2\SC(=S)N(CCCC(=O)N3CCCC3)C2=O)cc1	x	0.6	x	x	x	x
Cc1ccc2[nH]c3c(c2c1)CN(C(=O)CN1CCN(Cc2ccc4c(c2)OCO4)CC1)CC3	50.1µM*	6.4	-8.7%	-67.4%	-8.0%	u
Cc1ccc(Cl)c2sc(NC(=O)CS(=O)(=O)c3ccc(Cl)cc3)nc12	-17.9%	x	x	-11.5%	x	12.9%
COc1ccccc1Nc1nc(C)cs1	-15.0%	-16.1	4.2%	79.4µM*!	6.1%	-21.0%
O=C(COc1ccccc1)NCc1ccc2c(c1)CCN2C(=O)c1ccc(Cl)cc1	-14.7%	x	x	-19.3%	x	31.1%
O=C1c2cccc(Cl)c2C(=O)c2c1cccc2N1CCCC1	u	4.0	x	x	x	22.4µM*
CN(C(=O)CSc1cn(CC(=O)N2CCCC2)c2ccccc12)c1ccccc1	3.7%	x	x	-19.0%	x	30.4%
